In the library only some 2.8% were active in any assay of this set; here they are far more common.
Shn3 3UTR inh: reduces Shn3 3'UTR luciferase signal in osteoblasts | Clone20 osteoblast Shn3 3'UTR firefly luciferase, 24 h | inhibition, % at 12.5 µM | hit rate 0.52% among 360,000 | AID 588674;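 active means mean inhibition of at least 75% with every replicate also reaching 75%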;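 further: 0% = median of neutral control wells and 100% = pilot-screen positive control compound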
Peg3 promoter: inhibitors of Peg3 promoter; HeLa PEG-Prom luciferase reporter, luminescence, overnight; inhibition, % at 20 µM; hit rate 1.7% among 360,000; AID 588405;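 active means inhibition of at least 50% at 20 µM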
HIF-2a block: HIF-2a inhibition | 786-0 RCC cells HIF-2a reporter, luciferase luminescence, overnight | inhibition, % at 18.8 µM | hit rate 0.72% among 360,000 | AID 624352;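 active means inhibition of the luminescence signal of 40% or more relative to plate controls, in a single-dose primary screen at 18.75 µM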
PAX8 reporter: inhibitors of PAX8 transcriptional activity in RMG-I cells; RMG-I TPO-luciferase reporter, SteadyGlo, 24 h; inhibition, % at 12.6 µM; hit rate 1.2% among 360,000;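 active means mean replicate inhibition at least 60% with every replicate also reaching 60%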;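 further: luciferase light reporting Pax8 driven TPO promoter activity; plate controls were median of neutral control wells for no effect and mitoxantrone controls for full effect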
EBV LMP1 NFkB: Epstein-Barr LMP1 NF-kappaB reporter inhibition; inhibition, % at 12.5 µM; LMP1-induced NF-kappaB luciferase reporter cells, luminescence; hit rate 0.69% among 350,000; AID 504558; in the data active means inhibition above about 41%;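 further: 0% = neutral control wells and 100% = reference inhibitor control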
TRPM1 prom inh: inhibitors of MITF-driven TRPM1 promoter in melanoma cells. SK-MEL-5 TRPM1 promoter luciferase, 24 h. inhibition, % at 12.5 µM. hit rate 0.83% among 330,000. AID 488899;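 active means mean inhibition across replicates of 60% or more, whatever share of single replicates reaches that level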
* = called active by the depositor.

Screening COc1ccc(S(=O)(=O)N(C)C[C@H]2Oc3cc(C#CC4CCCC4)ccc3S(=O)(=O)N([C@@H](C)CO)C[C@@H]2C)cc1 returned PAX8 reporter 89.7*.
O=C(O)c1ccc(COc2ccccc2Cl)cc1 was read as Shn3 3UTR inh -4.0, Peg3 promoter -90.1, HIF-2a block -128.6, EBV LMP1 NFkB -12.0 and TRPM1 prom inh -21.8.
`O=C(NCC1CC1)[C@H]1[C@H](CO)[C@H]2Cn3c(cccc3=O)[C@@H]1N2C(=O)c1ccccc1` gave PAX8 reporter 0.3.
COc1ccc(S(=O)(=O)N(C)C[C@H]2Oc3ccc(N(C)C)cc3CC(=O)N([C@H](C)CO)C[C@@H]2C)cc1 was read as PAX8 reporter -5.4.
C[C@@H]1CCCCO[C@H](CN(C)S(=O)(=O)c2ccc(Cl)cc2)[C@H](C)CN([C@@H](C)CO)C(=O)c2cc(NC(=O)Nc3ccc4c(c3)OCO4)ccc2O1 was read as PAX8 reporter 20.9.
`COc1cccc(-c2nc(NC(C)C)c3ccccc3n2)c1O` gave Shn3 3UTR inh 10.7, Peg3 promoter 37.1, HIF-2a block 14.0, EBV LMP1 NFkB 5.6 and TRPM1 prom inh 10.9.
C[C@@H]1CN([C@H](C)CO)C(=O)c2cc(NC(=O)Nc3ccc(C(F)(F)F)cc3)ccc2O[C@@H](C)CCCCO[C@H]1CN(C)S(=O)(=O)c1cccs1 was read as PAX8 reporter 70.9*.
Screening C#CCOCCOCCOCCNc1nc(N2CCOCC2)nc(N2CCN(C(=O)CCCCCCCCCCNC(=O)[C@@H]([C@H](C)CC)n3cc(CCCCCN)nn3)CC2)n1 returned Shn3 3UTR inh 1.5, Peg3 promoter 52.8*, HIF-2a block -1.7, PAX8 reporter -2.0, EBV LMP1 NFkB -2.8 and TRPM1 prom inh 18.9.
N#C/C(=C(/O)COC(=O)CSc1ccc(Cl)cc1)c1nc2ccccc2[nH]1 was read as Shn3 3UTR inh 4.5, Peg3 promoter 75.2*, HIF-2a block 6.7, PAX8 reporter 37.5, EBV LMP1 NFkB 3.4 and TRPM1 prom inh 2.4.
For COc1ccccc1C1CC(c2ccco2)=NN1c1ccccc1 (centres undefined) the results were Shn3 3UTR inh -4.2, Peg3 promoter 11.7, HIF-2a block 10.5, PAX8 reporter 80.0*, EBV LMP1 NFkB -0.1 and TRPM1 prom inh 6.7.
`CC=Cc1ccc2n(c1=O)C[C@@H]1[C@@H](CO)[C@H](C(=O)NCCC)N(Cc3cccc(F)c3)[C@H]21` (mixture of isomers) gave PAX8 reporter -8.3.
Screening COc1ccc2c(/C=C/c3cc[n+](C)cc3)c[nH]c2c1 returned Shn3 3UTR inh 11.6, Peg3 promoter 24.0, HIF-2a block 12.2, PAX8 reporter 36.5, EBV LMP1 NFkB 2.4 and TRPM1 prom inh 9.5.
`COc1cc(/C=C(\C#N)c2ccccn2)ccc1OCc1ccccc1Cl` gave Shn3 3UTR inh 9.8, Peg3 promoter -108.1, HIF-2a block -92.4, PAX8 reporter -12.5, EBV LMP1 NFkB 70.4* and TRPM1 prom inh -9.8.
O=C(C[C@@H]1C=C[C@H](NC(=O)c2ccc3c(c2)OCO3)[C@H](CO)O1)NCc1ccc(F)cc1 was read as PAX8 reporter 5.7.
For Oc1ccccc1C1SC(c2ccccc2O)SC(c2ccccc2O)S1 (centres undefined) the results were Shn3 3UTR inh 40.6, Peg3 promoter 105.3*, HIF-2a block 32.8, EBV LMP1 NFkB -13.4 and TRPM1 prom inh 42.3.
Screening N#CCCN(Cc1ccccc1)C(=S)Nc1ccc(F)cc1 returned Peg3 promoter 7.3, HIF-2a block 14.1, PAX8 reporter 12.4, EBV LMP1 NFkB -31.0 and TRPM1 prom inh -11.7.
COc1cccc(/C=N/n2c(N)c(S(=O)(=O)c3cccs3)c3nc4ccccc4nc32)c1 was read as Shn3 3UTR inh -7.8, Peg3 promoter 19.0, HIF-2a block 5.7, PAX8 reporter -9.5, EBV LMP1 NFkB -9.1 and TRPM1 prom inh -11.5.
`CCCc1nnc(NC(=O)CCS(=O)(=O)c2ccccc2)s1` gave Shn3 3UTR inh -2.2, Peg3 promoter -0.6, HIF-2a block -21.1, PAX8 reporter 78.0*, EBV LMP1 NFkB 3.6 and TRPM1 prom inh 0.3.
O=C(c1cc2nc(-c3ccc(F)cc3)cc(C(F)(F)F)n2n1)N1CCCCC1c1cccnc1 (centres undefined) was read as Shn3 3UTR inh 89.7*, Peg3 promoter 11.9, HIF-2a block -4.3, PAX8 reporter 37.5, EBV LMP1 NFkB 4.7 and TRPM1 prom inh 39.5.

Compound activity from PubChem.
